PubChem BioAssay
Calls of active or inactive are those of the source. Unless noted, no rule for the calls is given here.

Columns and labels:
[1] = anti-His antibody binders, primary screen, artefact control for SMM control protein annotation, biochemical, small-molecule microarray, 635 nm fluorescence (AID 1128); conditions: anti-His Alexa647 antibody binding, higher = more signal;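 also: score merges feature fluorescence with signal-to-noise for each printed compound spot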
[2] = system: Human papillomavirus type 1a E7 protein (residues 1-88); assay: HPV1a E7 small-molecule binders, primary screen, biochemical, small-molecule microarray, residues 1-88, 635 nm (AID 1129); conditions: small-molecule microarray binding, fluorescence 635 nm; higher = more signal
[3] = target: Focal adhesion kinase 1 (Homo sapiens) (UniProt Q05397); assay: small-molecule microarray binders of FAK, primary screen, biochemical, 635/667 nm fluorescence, BSA, DTT (AID 1130); conditions: PTK2 binding, 635 nm fluorescence, higher = more signal;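 also: composite of spot emission at 667 nm and signal to noise over triplicate slides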
Focal adhesion kinase 1 (Homo sapiens), sequence (Q05397 whole entry, looked up): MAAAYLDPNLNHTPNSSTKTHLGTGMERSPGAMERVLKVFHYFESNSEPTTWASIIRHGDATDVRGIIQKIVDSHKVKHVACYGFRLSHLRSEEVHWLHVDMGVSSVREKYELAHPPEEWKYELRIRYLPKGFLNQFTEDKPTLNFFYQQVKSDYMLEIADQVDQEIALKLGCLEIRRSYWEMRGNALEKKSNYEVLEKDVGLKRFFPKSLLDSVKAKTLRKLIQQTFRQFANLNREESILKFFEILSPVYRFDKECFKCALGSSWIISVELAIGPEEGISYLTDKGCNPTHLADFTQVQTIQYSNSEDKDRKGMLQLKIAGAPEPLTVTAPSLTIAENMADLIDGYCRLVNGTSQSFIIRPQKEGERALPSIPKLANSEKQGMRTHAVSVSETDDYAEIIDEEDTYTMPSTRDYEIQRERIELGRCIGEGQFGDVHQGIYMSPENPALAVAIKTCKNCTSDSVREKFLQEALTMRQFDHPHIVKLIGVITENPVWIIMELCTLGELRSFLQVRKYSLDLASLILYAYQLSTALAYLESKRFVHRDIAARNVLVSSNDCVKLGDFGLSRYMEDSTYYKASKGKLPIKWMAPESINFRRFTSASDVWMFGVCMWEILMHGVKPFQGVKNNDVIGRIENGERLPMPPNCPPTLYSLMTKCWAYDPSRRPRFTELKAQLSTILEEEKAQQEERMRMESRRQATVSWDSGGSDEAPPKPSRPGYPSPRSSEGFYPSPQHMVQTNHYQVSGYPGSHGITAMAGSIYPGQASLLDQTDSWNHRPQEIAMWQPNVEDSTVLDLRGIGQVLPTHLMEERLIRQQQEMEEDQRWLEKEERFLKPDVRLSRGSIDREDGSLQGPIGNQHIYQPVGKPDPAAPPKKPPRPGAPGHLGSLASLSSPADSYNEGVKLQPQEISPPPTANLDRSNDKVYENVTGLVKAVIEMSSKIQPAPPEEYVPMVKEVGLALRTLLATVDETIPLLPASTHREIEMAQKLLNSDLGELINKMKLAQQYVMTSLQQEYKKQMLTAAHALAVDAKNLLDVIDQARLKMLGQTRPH

[4] = system: Fibrinogen (Alexa647-labelled); assay: fibrinogen binders on compound microarrays, profiling panel, artefact control for SMM control-protein annotation, biochemical, small-molecule microarray, 635/667 nm fluorescence (AID 1131); conditions: fibrinogen-A647 binding fluorescence, higher = more signal;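 also: z-score merges 667 nm fluorescence with per-spot signal-to-noise over triplicate slides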
[5] = target: Follistatin (Homo sapiens) (UniProt P19883); assay: follistatin binders on small-molecule microarrays, primary screen, biochemical, small-molecule microarray, 635/667 nm fluorescence (AID 1132); conditions: FST binding, 635 nm fluorescence, higher = more signal
Follistatin (Homo sapiens), sequence (P19883 whole entry, looked up): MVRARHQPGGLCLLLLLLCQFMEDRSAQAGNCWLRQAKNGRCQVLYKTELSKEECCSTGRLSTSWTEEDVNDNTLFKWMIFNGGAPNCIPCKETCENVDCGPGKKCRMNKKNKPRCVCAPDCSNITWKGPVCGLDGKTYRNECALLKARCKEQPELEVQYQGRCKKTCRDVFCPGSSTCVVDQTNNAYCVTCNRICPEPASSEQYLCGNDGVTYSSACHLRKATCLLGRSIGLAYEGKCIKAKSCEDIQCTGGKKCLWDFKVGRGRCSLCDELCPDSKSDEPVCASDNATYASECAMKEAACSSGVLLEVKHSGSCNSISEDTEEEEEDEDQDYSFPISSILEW

[6] = target: Fibroblast growth factor 2 (Homo sapiens) (UniProt P09038); assay: FGF2 binders on small-molecule microarrays, primary screen, biochemical, small-molecule microarray, 635/667 nm fluorescence (AID 1133); conditions: small-molecule microarray binding, FGF2, fluorescence 635/667; higher = more signal
Fibroblast growth factor 2 (Homo sapiens), sequence (P09038 whole entry, looked up): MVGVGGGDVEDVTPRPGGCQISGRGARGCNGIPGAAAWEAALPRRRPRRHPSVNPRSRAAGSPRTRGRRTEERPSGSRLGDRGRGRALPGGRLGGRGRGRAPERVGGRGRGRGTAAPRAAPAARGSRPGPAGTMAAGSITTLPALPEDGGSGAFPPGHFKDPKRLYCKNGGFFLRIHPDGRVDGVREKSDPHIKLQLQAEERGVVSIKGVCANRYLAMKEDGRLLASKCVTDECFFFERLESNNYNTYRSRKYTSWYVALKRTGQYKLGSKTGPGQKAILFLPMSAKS

[7] = mitochondrial membrane potential change in A549 cells, profiling panel, cell-based, JC-1 fluorescence, basal, 24 h, 100 nL (AID 1138); conditions: higher = more signal;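 also: A549 lung adenocarcinoma cells under basal conditions with no added stimulus; test concentration not given here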
Lefty1 = Lefty1 binders on small-molecule microarrays, primary screen, biochemical, small-molecule microarray, 635/667 nm fluorescence (AID 1139); conditions: small-molecule microarray binding, fluorescence 635/667; higher = more signal
[8] = system: wheat germ agglutinin (Triticum aestivum), Alexa647-labelled; assay: wheat germ agglutinin binders on compound microarrays, profiling panel, artefact control for SMM control-protein annotation, biochemical, small-molecule microarray, 635/667 nm fluorescence (AID 1140); conditions: WGA-A647 binding, 635 nm fluorescence, higher = more signal;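 also: score merges 667 nm feature emission with signal to noise over triplicate slides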
[9] = target: Luciferin 4-monooxygenase (Photinus pyralis) (UniProt P08659); assay: firefly luciferase enzyme inhibitors, primary screen, biochemical, luminescence, purified enzyme, 2006 set (AID 1141); conditions: SteadyGlo luminescence, 30 min, higher = more signal, called active from +8 up or from −8 down;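 also: cell-free assay with purified firefly luciferase at 100 ng per well in PBS; test concentration not given here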
Luciferin 4-monooxygenase (Photinus pyralis), sequence (P08659 whole entry, looked up): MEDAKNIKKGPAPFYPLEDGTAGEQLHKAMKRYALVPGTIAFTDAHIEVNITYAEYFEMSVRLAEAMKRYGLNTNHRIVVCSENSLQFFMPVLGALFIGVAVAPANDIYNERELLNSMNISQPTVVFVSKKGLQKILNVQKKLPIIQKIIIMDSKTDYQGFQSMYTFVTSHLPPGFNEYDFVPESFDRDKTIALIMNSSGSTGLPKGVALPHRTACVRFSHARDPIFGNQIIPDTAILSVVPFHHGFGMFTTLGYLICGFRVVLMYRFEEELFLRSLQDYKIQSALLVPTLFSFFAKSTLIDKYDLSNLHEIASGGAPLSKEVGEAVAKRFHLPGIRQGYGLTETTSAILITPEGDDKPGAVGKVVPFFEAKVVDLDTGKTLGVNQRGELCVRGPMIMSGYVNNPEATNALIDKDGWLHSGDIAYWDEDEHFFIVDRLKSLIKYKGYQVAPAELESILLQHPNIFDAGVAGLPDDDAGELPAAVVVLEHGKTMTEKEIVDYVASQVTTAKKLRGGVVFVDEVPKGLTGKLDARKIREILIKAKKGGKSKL

[10] = system: Wnt5a (protein binding on small-molecule microarray); assay: Wnt5a binders on small-molecule microarray, primary screen, biophysical, 635/667 nm fluorescence (AID 1142); conditions: 635 nm fluorescence, higher = more signal;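 also: fluorescence read at 667 nm with signal to noise per printed feature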
[11] = cell viability in Huh7 cells, primary screen, cytotoxicity control for HCV replication inhibitor project, CellTiter-Glo luminescence, basal, 48 h (AID 1143); conditions: Huh7 HCV replicon, higher = more signal, called active from +8 up or from −8 down;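 also: Huh7 hepatoma cells carrying a hepatitis C replication reporter with no stimulus; test concentration not given here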
[12] = P. aeruginosa biofilm formation inhibitors, primary screen, PAO1 strain, BacTiter-Glo luminescence, LB-PBS (AID 1144); conditions: 12 h, higher = more signal
[13] = CREB reporter modulators without forskolin, primary screen, cell-based, PC12, CRE-LacZ reporter, unstimulated (AID 1145); conditions: no forskolin, luminescence, 4.5 h, higher = more signal, called active from +8 up or from −8 down
[14] = CREB reporter modulators under forskolin, primary screen, cell-based, PC12, CRE-LacZ reporter, forskolin-stimulated (AID 1146); conditions: luminescence, 4.5 h, higher = more signal, called active from +8 up or from −8 down;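 also: PC12 cells with 6xCRE LacZ reporter stimulated by forskolin 10 µM; beta-galactosidase reporter signal reflecting CREB driven transcription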
[15] = target: Streptavidin (Streptomyces avidinii) (UniProt P22629); assay: streptavidin binders on small-molecule microarray, primary screen, artefact control for SMM compound annotation, biophysical, 635/667 nm fluorescence (AID 1147); conditions: streptavidin binding, higher = more signal;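 also: signal reflects streptavidin binding to arrayed compounds as a control protein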
Streptavidin (Streptomyces avidinii), sequence (P22629 whole entry, looked up): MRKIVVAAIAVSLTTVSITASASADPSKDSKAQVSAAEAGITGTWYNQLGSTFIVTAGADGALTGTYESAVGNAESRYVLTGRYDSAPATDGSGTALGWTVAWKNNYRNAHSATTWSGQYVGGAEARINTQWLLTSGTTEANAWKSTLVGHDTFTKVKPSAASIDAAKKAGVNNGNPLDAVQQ

[16] = small-molecule binders of probe aInhba, primary screen, biochemical, small-molecule microarray, 635/667 nm fluorescence (AID 1148); conditions: higher = more signal;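 also: score merges 667nm spot fluorescence with signal-to-noise for antibody binding to printed compounds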
Torsin-1A (Homo sapiens) [17] = target: Torsin-1A (Homo sapiens) (UniProt O14656); assay: torsin A binders from cell lysate, primary screen, small-molecule microarray, wild-type, 635/667 nm (AID 1149); conditions: COS7 hTOR1A-WT lysate, 635 nm fluorescence, higher = more signal
Torsin-1A (Homo sapiens), sequence (O14656 whole entry, looked up): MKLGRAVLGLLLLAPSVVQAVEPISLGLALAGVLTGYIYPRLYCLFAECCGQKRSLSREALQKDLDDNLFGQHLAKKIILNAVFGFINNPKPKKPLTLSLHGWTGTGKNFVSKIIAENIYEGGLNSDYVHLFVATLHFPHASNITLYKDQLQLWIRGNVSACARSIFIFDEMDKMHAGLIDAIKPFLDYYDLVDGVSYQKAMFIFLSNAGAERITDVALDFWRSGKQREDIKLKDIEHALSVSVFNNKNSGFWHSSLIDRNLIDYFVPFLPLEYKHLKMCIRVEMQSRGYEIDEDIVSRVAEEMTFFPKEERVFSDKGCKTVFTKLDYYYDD

Torsin-1A (Homo sapiens) [18] = target: Torsin-1A (Homo sapiens) (UniProt O14656); assay: small-molecule binders of mutant TOR1A in lysate, primary screen, cell lysate, small-molecule microarray, COS7 lysate, 635/667 nm fluorescence (AID 1150); conditions: COS7 hTOR1A mutant lysate, 635 nm fluorescence, higher = more signal;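 also: score pools 667 nm emission and signal to noise measuring lysate protein binding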
[19] = system: Sonic hedgehog protein (Shh); assay: small-molecule binders of Shh protein, primary screen, biochemical, small-molecule microarray, 635/667 nm fluorescence (AID 1151); conditions: small-molecule microarray binding, 635 nm fluorescence; higher = more signal;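 also: Shh protein binding to compounds spotted on small-molecule microarray slides; score combines spot fluorescence intensity with signal-to-noise across triplicate slides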

| Structure (SMILES) | composite z-score [1] | composite z-score [2] | composite z-score [3] | composite z-score [4] | composite z-score [5] | composite z-score [6] | z-score [7] | composite z-score (Lefty1) | composite z-score [8] | z-score [9] | composite z-score [10] | z-score [11] | z-score [12] | z-score [13] | z-score [14] | composite z-score [15] | composite z-score [16] | composite z-score (Torsin-1A (Homo sapiens) [17]) | composite z-score (Torsin-1A (Homo sapiens) [18]) | composite z-score [19] |
| --- | --- | --- | --- | --- | --- | --- | --- | --- | --- | --- | --- | --- | --- | --- | --- | --- | --- | --- | --- | --- |
| COCCOC(=O)N1C(=O)[C@@]2(c3cc(C#Cc4ccc(OC)cc4)ccc31)[C@H](c1ccc(O)cc1)N1[C@H](c3ccccc3)[C@H](c3ccccc3)OC(=O)[C@H]1[C@@H]2C(=O)NC[C@H](O)c1ccccc1 | 0.522 | 1.22 | -0.0575 | 0.994 | 1.3 | 1.4 | -1.51 | 1.33 | 0.623 | 1.05 (inactive) | 0.763 | -3.94 (inactive) | -0.88 (inactive) | -1.15 (inactive) | 0.7 (inactive) | 0.452 | -0.0259 | 0.105 | 1.07 | 2.05 |
| O=C1OCCC/C=C\[C@H]2OC34C=CCN(c5ccc6ccccc6c5)C(=O)[C@H]3N(CCCCCCO)C(=O)[C@@H]4C12 (stereo not given in full) | 1.79 | 0.124 | -0.29 | -1.74 | -0.179 | -0.943 | 1.74 | -0.159 | -0.0279 | -1.47 (inactive) | -0.694 | 0.117 (inactive) | -1.7 (inactive) | 0.61 (inactive) | -0.677 (inactive) | -1.1 | -0.128 | -1.12 | -1.2 | -0.0305 |
| COc1ccc([Si](C)(C)[C@@H]2[C@@H](CCO)O[C@]3(C(=O)N(Cc4ccc(N5C(=O)COc6ccccc65)cc4)c4ccccc43)[C@H]2C)cc1 | 1.58 | 1.18 | 0.571 | 0.814 | 0.59 | 0.621 | -0.342 | 0.955 | 0.978 | 0.686 (inactive) | 0.44 | -7.31 (inactive) | -0.374 (inactive) | 0.804 (inactive) | 2.02 (inactive) | 0.636 | 0.0261 | 0.436 | 0.586 | 1.57 |
| COc1ccc(CCNC(=O)[C@@]2(Sc3ccc(C)cc3)CC(=O)N(C3CCCCC3)[C@@H]2c2ccc(CO)cc2I)cc1 | 0.949 | 1.21 | 0.28 | 0.151 | 0.884 | 0.535 | -0.0279 | 0.569 | 0.396 | 0.645 (inactive) | 0.843 | -2.23 (inactive) | -0.382 (inactive) | -0.168 (inactive) | 1.19 (inactive) | 0.422 | 0.0391 | 0.333 | 0.789 | 0.855 |
| COc1cc2c(cc1O)C=[N+](Cc1cccc(OC(F)(F)F)c1)CC2 | -0.131 | -0.566 | 0.185 | -0.636 | 0.318 | -0.0744 | 2 | -0.285 | 1.01 | -0.847 (inactive) | -0.141 | -2.11 (inactive) | -0.28 (inactive) | -0.401 (inactive) | -0.583 (inactive) | -0.535 | -0.127 | 0.955 | 0.284 | -0.0245 |
| CC(C)(C)OC(=O)CC[C@@]12N=C(c3ccc(OCCCO)cc3)O[C@@H]1c1ccccc1N(CCS(=O)(=O)c1ccccc1)C2=O | 2.03 | 1.19 | 0.412 | 0.129 | 1.3 | 0.109 | 0.84 | 0.644 | 0.653 | -7.46 (inactive) | 0.251 | -3.45 (inactive) | 0.114 (inactive) | -0.389 (inactive) | -1.71 (inactive) | 0.901 | 0.0737 | -0.0101 | 0.537 | 1.27 |
| COCCCNC(=O)C1N=C(c2ccc(OCCCO)cc2)N(c2ccccc2)O1 (stereo not given) | 1.38 | 1.03 | 0.234 | 0.95 | 1.11 | 0.555 | 0.735 | 0.517 | 0.569 | -10.5 (active) | 0.282 | -2.78 (inactive) | 0.708 (inactive) | -0.207 (inactive) | 0.72 (inactive) | 0.51 | 0.151 | 0.777 | 0.442 | 0.264 |
| CN1C(=O)C2C=CC(C(O)c3ccc(-c4ccccc4)s3)N(N(c3ccccc3)c3ccccc3)C2C1=O (stereo not given) | 0.0993 | 0.628 | 0.162 | 0.528 | 1.14 | -0.314 | 0.767 | -0.119 | 1.08 | -0.377 (inactive) | 0.123 | -0.0598 (inactive) | -0.468 (inactive) | -0.14 (inactive) | -0.101 (inactive) | 1.14 | 0.12 | 0.91 | -0.0126 | 0.409 |
| CCCC[C@@H]1C[C@H]1[C@@H](NC(=O)c1ccco1)c1ccc(Cl)cc1 | 1.26 | 1.2 | 0.998 | 0.939 | 0.0863 | -0.488 | 1.88 | -0.406 | 1.21 | 1.17 (inactive) | 0.202 | -2.63 (inactive) | 0.564 (inactive) | -0.561 (inactive) | 0.473 (inactive) | 2.09 | 0.306 | 0.104 | 0.481 | -0.292 |
| C=CCOC(=O)[C@@H]1[C@H]2C(=O)O[C@H](c3ccccc3)[C@H](c3ccccc3)N2[C@H](c2ccc(OCCOC(=O)[C@@H]3C[C@@H]4C(=O)N[C@@H](Cc5ccccc5)C(=O)N4[C@@H]3c3ccc(O)cc3)cc2)[C@@]12C(=O)Nc1ccc(I)cc12 | 1.11 | 0.947 | 0.375 | 0.799 | 1.41 | 1.61 | -1.53 | 1.41 | 0.844 | 0.304 (inactive) | 0.425 | -1.28 (inactive) | -0.606 (inactive) | -0.537 (inactive) | -0.526 (inactive) | 0.122 | 0.0154 | 0.521 | 0.38 | 2.22 |
